Source: PubChem BioAssay (National Center for Advancing Translational Sciences (NCATS))
Rows were chosen to be rich in hits. Some 19% of all compounds tested hit in one or more screens of this group.
IL-1B inflam inh = inflammasome signaling inhibition, IL-1 beta readout; THP-1 LPS/ATP IL-1B secretion, AlphaLISA, 16 h; stronger effect = lower value; AID 743279; actives 4.7% (n = 360,000); activity change, % at 57.5 µM; in the data active means activity change below about -50%; inconclusive means mostly about -30% to -49%
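Secreted IL-1B measured by AlphaLISA bead assay after 16 h compound exposure of THP-1 cells; compounds (final up to 57.5 uM) added 1 h before LPS (250 ng/mL) and ATP (1.25 mM) stimulation; lower signal means less secretion.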
HT1080-NT tox = kills 2HG-producing HT-1080-NT fibrosarcoma cells; HT-1080-NT fibrosarcoma viability, CellTiter-Glo ATP luminescence, 48 h; Potency, µM (doses to about 46.1 µM), for inactives: top-dose activity, negative = less viability, most hits filed as cytotoxic; actives 1.6% (n = 360,000);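 further: NT is the 2HG producing partner of a matched IDH1 knockdown line; potency means the concentration at half of the fitted maximal effect; 0% = DMSO-treated cells and -100% = media-only wells without cells; nearly all actives have a fitted effect of over 55% in size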
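HT-1080-NT fibrosarcoma cells (2HG-overproducing), 750 cells/well in RPMI with 5% FBS, dosed after 2 h and incubated 48 h at 37C. CellTiter-Glo luminescence normalized to DMSO and no-cell wells; concentration-response curves fitted and classed.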
HT1080 IDH1KD tx = kills HT-1080 cells with IDH1 knockdown. HT-1080 IDH1 knockdown viability, ATP luminescence, 48 h. Potency, µM (top dose mostly 46.1 µM), for inactives: top-dose activity, negative = toxicity, actives largely listed as cytotoxic. actives 2% (n = 360,000). AID 686971;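 further: potency means the concentration at half of the fitted maximal effect; 0% = DMSO wells and -100% = cell-free medium wells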
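Knockdown cells (IDH1KD HT-1080) received compounds 2 h after plating at 750 cells/well and were kept 48 h at 37 °C in 5% FBS RPMI. A CellTiter-Glo luminescence read gave % activity for curve fitting.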
TDP1 cell CPT = growth inhibition of DT40 Tdp1-/-;hTDP1 cells with camptothecin (screen for TDP1 inhibitors); chicken DT40 Tdp1-/-;hTDP1 cells + 20 nM CPT, ATP luminescence, 48 h; Potency, µM (titrated, usually from 46.2 µM), for inactives: top-dose activity change, negative = growth inhibition, most hits filed as inhibitors; actives 12% (n = 420,000); AID 686979; further: potency means the concentration at half of the fitted maximal effect; nearly all actives have a fitted effect of over 55% in size
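Chicken DT40 Tdp1-/- cells complemented with human TDP1, 400 cells/well, exposed to compounds plus 20 nM camptothecin for at least 48 h at 37 C; viability read as ATP content by CellTiter-Glo luminescence.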
TDP1 cell noCPT = qHTS for Inhibitors of human tyrosyl-DNA phosphodiesterase 1 (TDP1): qHTS in cells in absence of CPT | AID 686978, 2013 | DT40 Tdp1-/- hTDP1 cells, no CPT, ATP luminescence, 48 h | Potency, µM (highest dose often 46.2 µM), for the others: at the highest dose activity change, negative = growth inhibition, actives largely listed as inhibitors | actives 15% (n = 420,000); further: potency means the concentration at half of the fitted maximal effect; nearly all actives have a fitted effect of over 55% in size
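Luminescent ATP content (CellTiter-Glo) served as the growth readout. Knockout chicken DT40 cells expressing human TDP1 were exposed to compounds without camptothecin for a minimum 48 hr at 37 °C.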
Numbers without * were called inactive; ? = inconclusive; . = not tested or not shown; ! = repeats disagree; [ ] = dose if it differs, or a comment. Unless noted, the call rests on the fitted dose curve; in most records, active means well fitted curve in the direction sought with a large enough effect; inconclusive means small, poorly fitted or top-dose-only effect, or another doubt; inactive means no such curve, though single readings can be large; an effect the other way counts as inactive or inconclusive. Unless noted, on the % scale 0 is the no-effect control and ±100 the full control effect.

SMILES	IL-1B inflam inh	HT1080-NT tox	HT1080 IDH1KD tx	TDP1 cell CPT	TDP1 cell noCPT
COc1ccc(Nc2oc(-c3ccco3)nc2S(=O)(=O)c2ccc(F)cc2)cc1	-56.9*	-6.6%	-3.2%	?	?
O=S(=O)(NC1=NCCC1)c1cccc(NC(=S)NCCc2ccccc2)c1	20.0	7.0%	9.5%	-23.8%	?
O=C(CSc1ccc([N+](=O)[O-])cc1)Nc1nnc(C2CC2)s1	8.8	-0.6%	-5.3%	-2.0%	-19.8%
CN(C)c1ccc(/C=C2/CCCc3c2nc2ccccc2c3C(=O)O)cc1	.	.	.	-2.2%	-19.6%
CC(O)(c1ccc(F)c(F)c1)c1nc(-c2csc3ccccc23)cs1 (centres undefined)	-1.3	?	?	?	?
Cn1c(=O)c2c(nc(CN3CCc4ccccc4C3)n2CCCO)n(C)c1=O	0.0	2.8%	1.5%	-15.2%	?
CCOc1ccc(-n2c(C)cc(/C=N/NC(=O)C(N)=O)c2C)cc1	10.9	-17.6%	-0.3%	5.4%	-18.5%
COc1cccc(-c2c(-c3cc(OC)cc(OC)c3)n(C)c3ccc(-c4cccc5[nH]ccc45)cc23)c1	-10.1	0.5%	0.0%	?	-15.9%
O=C(Nc1cccnc1)c1cc(-c2cccc(Br)c2)nc2ccccc12	0.5	-5.7%	-2.3%	?	16.4µM*
CCN(CC)CCCNc1nc(CN2CCOCC2)nc2sc3c(c12)CCC3	6.5	?	-12.6%	13.0%	0.7%
CC1Sc2ccc(S(=O)(=O)N3CCC(C(=O)Nc4cccc(Cl)c4)CC3)cc2NC1=O (centres undefined)	?	?	?	?	18.4µM*
CCOC(=O)N1CCN(C(=O)c2ccc(N(C)S(=O)(=O)c3ccc(C)cc3)cc2)CC1	0.0	0.0%	-9.9%	?	?
CCc1c(-c2ccc(OC)cc2)ncn1Cc1cccc(-c2ccccc2)c1	-1.0	?	?	7.31µM*	4.61µM*
CC(=O)C1=C(O)C(=O)N(c2cc(C(C)(C)C)on2)C1c1ccc(C(C)C)cc1 (centres undefined)	7.6	-7.7%	-14.4%	?	25.9µM*
CC1CCc2c(sc(Nc3nc4c(F)cccc4s3)c2C(N)=O)C1 (centres undefined)	-78.5*	?	?	?	16.4µM*
COc1ccc(S(=O)(=O)Oc2ccc3c(c2)O/C(=C\c2cccnc2)C3=O)cc1	0.0	-0.3%	13.6%	?	14.6µM*
OC(c1cccc(Cl)c1)c1nccc2ccccc12 (centres undefined)	0.0	-1.5%	-4.8%	-23.5%	-9.5%
COc1ccc(O)c(/C=N/NC(=O)CSc2nnc(C)n2-c2ccccc2)c1	64.0	?	?	16.4µM*	18.4µM*
COc1cc2[nH]c(=O)n(CCCCCC(=O)N3CCN(c4ccc(Cl)cc4)CC3)c(=O)c2cc1OC	.	.	.	?	7.31µM*
Nc1ncnc2c1ncn2COC(CO)CO	.	.	.	0.316µM*	0.708µM*
Cc1ncc(CCl)c2c1OC(C)(C)OC2	8.1	10.3%	-0.1%	?	23.1µM*
CC1(C)OC(=O)C2(Cc3ccc(Cl)cc3N3CCCCC32)C(=O)O1 (centres undefined)	.	.	.	3.6%	-19.8%
CCc1c(C)c2ccc(O)c(CN3CCN(c4ccccc4)CC3)c2oc1=O	.	.	.	14.6µM*	20.6µM*
COc1ccc(C(=O)N2CCC[C@@]3(CCN(CC(C)C)C3)C2)cc1	.	.	.	7.0%	-15.6%
Cc1c(OCC(=O)C(C)(C)C)ccc2c3c(c(=O)oc12)CCCC3	-1.9	8.8%	12.4%	?	16.4µM*
SMILES	IL-1B inflam inh	HT1080-NT tox	HT1080 IDH1KD tx	TDP1 cell CPT	TDP1 cell noCPT
COc1cc(NC(=O)c2cc(-c3ccc4c(c3)OCO4)on2)cc(OC)c1OC	19.5	8.2µM*	5.8µM*	?	?
COC(=O)c1ccccc1NC(=O)NCc1ccc2c(c1)OCO2	-1.8	2.5%	-15.7%	-0.6%	-7.4%
COc1cccc(NC(=O)COc2cccc3c2CCNC3=O)c1	45.2	-6.2%	-1.5%	?	-28.1%
Cc1c(C(=O)NCc2cccs2)sc(=O)n1Cc1ccc(S(=O)(=O)N(C)C)cc1	-19.5	-2.1%	-12.7%	?	23.1µM*
Cc1ccc(Cl)cc1N1CCN(C(=O)c2ccc(C)c(-n3c(C)nc4cccnc43)c2)CC1	.	.	.	7.31µM*	5.17µM*
COCCNC(=O)C1CCCN(C(=O)Cc2cccc3ccccc23)CC1 (centres undefined)	12.6	?	25.9%	2.4%	-27.2%
CCOC(=O)C1=CN(Cc2cccc(F)c2)S(=O)(=O)N(C)C1c1ccc2ccccc2c1 (centres undefined)	25.2	3.5%	6.8%	-54.9%	?
CCN(C(=O)C1=COCCO1)c1nc2c(C)cccc2s1	1.8	-4.4%	-0.8%	-0.9%	-9.6%
Cc1ccc(-c2nn(-c3ccccc3)cc2/C=N/NC(=O)CSc2nnc(C)n2-c2ccccc2)cc1	-62.1*	?	?	?	?
CC(C)(C)c1ccc(C(=O)Nc2ccc(S(N)(=O)=O)cc2)cc1	-76.1*	?	?	?	?
CCc1ccc(C(=O)c2cn(CC(=O)Nc3ccc(OC)c(OC)c3)c3ccc(C)cc3c2=O)cc1	.	.	.	1.4%	2.7%
CC(=O)c1ccc(S(=O)(=O)N(C)CC(=O)Nc2ccc(C)cc2)cc1	0.0	2.4%	0.5%	-16.0%	1.4%
COc1ccc(N2CC(NC(=O)COc3ccccc3C)CC2=O)cc1OC (centres undefined)	.	.	.	-5.0%	?
Cc1ccccc1NC(=O)CSc1nnc2ccc(-c3cccnc3)nn12	-22.2	1.0%	-4.8%	-24.8%	-6.9%
FC(F)(F)c1ccc(N/N=C/c2cccnc2)nc1	-96.7*	1.0%	1.6%	-23.1%	?
COc1ccc(CNC(=O)C2CCN(S(=O)(=O)c3ccc4c(c3)NC(=O)C(C)S4)CC2)cc1 (centres undefined)	7.6	-10.9%	-3.6%	?	?
Cc1ccc2c(c1)c1nc3ccccc3nc1n2C	-6.0	-4.3%	-2.4%	?	?
O=C(N/N=C/C=C/c1ccco1)c1ccncc1	-20.9	-2.2%	26.4%	-45.9%	-26.8%
CCOC(=O)[C@H]1[C@H]2COc3ccc(C)cc3[C@@H]2N2C(=O)CN(Cc3ccccc3)C(=O)[C@@]12C	?	9.3%	7.7%	?	?
N=c1n(CCN2CCCCC2)c2ccccc2n1CC(O)COc1ccccc1 (centres undefined)	-55.5*	14.6µM*	?	18.4µM*	14.6µM*
CC(=O)c1cccc(NC(=O)CCn2c(=O)oc3ccccc32)c1	0.5	-13.6%	10.2%	-5.4%	-6.1%
COc1ccc(N2CCN(C(=O)c3cccc(S(=O)(=O)N4CCc5ccccc54)c3)CC2)cc1	25.0	-14.6%	-21.2%	?	14.6µM*
COc1ccc(NC(=O)Cn2nc3c(cc2=O)CCCC3)cc1Cl	.	.	.	-15.1%	-18.5%
